According to publication PMC5540273 (PLoS ONE, 2017):

Legend:
Settings in all cases: concentration: 1 μM, replicates: in singlicate; n = 1
[1] = system: AKT3
[2] = system: ALK
[3] = system: T1, AMPK-alpha1
T1 construct: gene PRKAA1

[4] = system: T2, AMPK-alpha2
T2 construct: gene PRKAA2

[5] = system: ANKK1
[6] = system: T3, ARK5
T3 construct: gene NUAK1

[7] = system: T4, ASK1
T4 construct: gene MAP3K5

[8] = system: T5, ASK2
T5 construct: gene MAP3K6

[9] = system: AURKA
[10] = system: AURKB
[11] = system: AURKC
[12] = system: AXL
[13] = system: T6, BIKE
T6 construct: gene BMP2K

[14] = system: BLK
[15] = system: BMPR1A
[16] = system: BMPR1B
[17] = system: BMPR2
[18] = system: BMX
[19] = system: BRAF
[20] = system: T7, BRK
T7 construct: gene PTK6
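Further: KINOMEscan kinase panel screen.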

SMILES	%Inh [1] [%]	%Inh [2] [%]	%Inh [3] [%]	%Inh [4] [%]	%Inh [5] [%]	%Inh [6] [%]	%Inh [7] [%]	%Inh [8] [%]	%Inh [9] [%]	%Inh [10] [%]	%Inh [11] [%]	%Inh [12] [%]	%Inh [13] [%]	%Inh [14] [%]	%Inh [15] [%]	%Inh [16] [%]	%Inh [17] [%]	%Inh [18] [%]	%Inh [19] [%]	%Inh [20] [%]
Cl.c1ccc(Cn2ccc3cc(Nc4ncnc5ccccc45)ccc32)cc1 [GW275568]	0	0	11	0	43	29	1	0	17	30	0	0	13	0	0	0	13	18	0	0
CC(C)(C)OC(=O)NC1CCCN(c2cc(-c3ccc4c(N)n[nH]c4c3)nc(N)n2)C1 (centres unmarked) [GSK2286096]	0	36	0	0	7	19	0	0	52	66	53	5	10	0	0	0	0	8	16	13
CCc1nc(-c2cccc(N(C)S(=O)(=O)c3ccccc3)c2)c(-c2ccnc(Nc3ccc(N4CCN(C(C)=O)CC4)nc3)n2)s1 [GSK1645895]	0	18	0	0	26	16	12	0	19	10	0	0	0	64	0	0	0	15	60	31
Cl.c1ccc(Cn2ncc3cc(Nc4ncnc5ccccc45)ccc32)cc1 [GW273749]	0	16	0	0	0	0	0	1	10	8	0	0	0	17	0	0	0	0	0	0
COc1ccc(Nc2nccc(N3CCC(NC(=O)c4cccc(NC(C)=O)c4)C3)n2)cc1 (centres unmarked) [GSK1379732]	23	0	5	0	11	9	0	1	16	1	1	1	0	40	0	0	9	16	0	0
OCCOCCn1ccc2ncnc(Nc3ccc(Oc4cccc(Cl)c4)c(Cl)c3)c21	0	0	0	0	0	0	0	0	0	0	0	0	0	3	1	0	0	13	0	0
COc1ccc(-c2oc3ncnc(N)c3c2-c2ccc(OC)cc2)cc1 [SB-589132]	0	32	0	10	0	13	11	7	0	30	0	13	0	66	0	0	30	0	38	15
C[C@@H]1CCN(C(=O)CO)C[C@@H]1N(C)c1ncnc2[nH]ccc12	7	15	5	0	0	0	0	0	0	0	0	0	19	2	23	0	0	0	0	0
O=C(NCCCN1CCCC1=O)c1cnc(NCc2cc(Cl)ccc2Cl)nc1NC1CCNCC1	0	21	18	17	0	0	0	0	0	0	0	41	4	0	6	0	0	0	39	0
CSc1nn2c(=O)cc(N3CCOCC3)nc2n1Cc1cccc(Cl)c1Cl [GSK2347225]	1	30	11	20	19	7	14	0	21	0	11	45	29	52	19	1	0	6	0	17
